Sampled rows, rich in hits. Any-hit rate of the full collection: about 2.5%.
Rce1 inh: yeast Rce1p protease inhibitors, primary screen, biochemical, fluorescence, cell-free homogeneous; 290,000 compounds, 0.27% hits; yeast membranes, quenched prenylated peptide cleavage fluorescence; CAAX prenyl protease 2 (Saccharomyces cerevisiae (strain ATCC 204508 / S288c)), Q03530; calls only;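 active means fall in fluorescence gain of 50% or more versus controls, with final raw signal at or below 3038400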;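 further: plate controls were neutral control wells for no effect and wells lacking membranes for full effect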
Target sequence (Q03530 whole entry, looked up): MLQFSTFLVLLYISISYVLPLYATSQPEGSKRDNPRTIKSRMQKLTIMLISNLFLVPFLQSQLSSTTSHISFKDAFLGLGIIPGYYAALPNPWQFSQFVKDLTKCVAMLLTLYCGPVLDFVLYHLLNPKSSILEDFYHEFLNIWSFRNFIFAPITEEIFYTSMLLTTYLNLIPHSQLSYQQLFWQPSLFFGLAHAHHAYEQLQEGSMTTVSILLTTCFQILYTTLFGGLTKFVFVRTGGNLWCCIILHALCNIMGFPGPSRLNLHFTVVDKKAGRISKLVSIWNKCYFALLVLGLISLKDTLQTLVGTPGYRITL
UBC13 inh: UBC13 polyubiquitin chain formation inhibitors, primary screen, biochemical, TR-FRET, uHTS. inhibition, % at 20 µM. 330,000 compounds, 0.47% hits. AID 485273, 2010; in the data active means inhibition above about 45%, passing the limit was not always enough
Target sequence (P61088 whole entry, looked up): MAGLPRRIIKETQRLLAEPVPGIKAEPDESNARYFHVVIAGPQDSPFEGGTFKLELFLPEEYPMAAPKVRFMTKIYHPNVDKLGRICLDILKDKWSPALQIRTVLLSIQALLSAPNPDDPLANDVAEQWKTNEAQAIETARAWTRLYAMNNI
MEKK3 PB1 HTS: modulators of MEKK3-MEK5 PB1 binding, primary screen, biochemical, wildtype MEKK3, multiplex bead flow cytometry, Alexa488-MEK5; bead-based flow cytometry, Alexa488-MEK5 binding to MEKK3; actives lie on both sides; 0 = blocked by unlabeled MEK5, 100 = vehicle; binding response (% of control), % at 10 µM; 290,000 compounds, 1.4% hits; AID 1529, 2009;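 active means binding response more than 3 SD above or below the average of its plate-row segment, actives on both sides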;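 further: Alexa488 bead fluorescence after subtracting the streptavidin-only scavenger bead signal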
MEKK2 mut-MEK5: MEK5 binding signal on mutant MEKK2 PB1, primary screen, biochemical, multiplex bead flow cytometry, Alexa488-MEK5; Alexa488-MEK5 binding to MEKK2 mutant; percent response, % at 10 µM; 290,000 compounds, 0.35% hits; AID 1530, 2009; in the data active means percent response above about 24%, passing the limit was not always enough
MEKK2wt PB1 HTS: modulators of MEK5 binding to wildtype MEKK2, primary screen, biochemical, multiplex bead flow cytometry, Alexa488-MEK5. Mitogen-activated protein kinase kinase kinase 2 (Homo sapiens), Q9Y2U5. Alexa488-MEK5 binding to MEKK2 WT; actives lie on both sides. binding response (% of control), % at 10 µM. 290,000 compounds, 1.1% hits. AID 1531, 2009; in the data active means binding response below about 67% or above about 130%
MEKK2wt confirm: modulators of MEK5 binding to wildtype MEKK2, confirmation, biochemical, single concentration, multiplex bead flow cytometry. shares compounds with MEKK3 PB1 HTS. Alexa488-MEK5 binding to MEKK2 WT; actives lie on both sides. binding response (% of control), % at 10 µM. 5,900 compounds, 2.4% hits. AID 1892, 2009; in the data active means binding response below about 16% or above about 210%; inactive means in between
MEKK2mut confirm: mutant MEKK2 PB1-MEK5 binding signal retest – biochemical, single concentration, multiplex bead flow cytometry, confirmation | percent response, % at 10 µM | shares compounds with MEKK3 PB1 HTS | Alexa488-MEK5 binding to MEKK2 mutant | 5,900 compounds, 2% hits; in the data active means percent response mostly above about 71%, no sharp cut-off; inactive means mostly below about 38%;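 further: higher means compound restores mutant binding toward wildtype level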
MEKK3-MEK5 inh: MEKK3 wild-type PB1 binding to MEK5, inhibitors, confirmation, biochemical, bead multiplex flow cytometry, single concentration, wildtype; binding response (% of control), % at 10 µM; Alexa488-MEK5 binding to MEKK3; active compounds read low; AID 1894, 2009; shares compounds with MEKK3 PB1 HTS; 5,900 compounds, 1.8% hits;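 active means binding response below 72% of control, or above a set upper limit, though filed actives all read lower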;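 further: 100% = DMSO only wells and 0% = binding blocked by excess unlabeled MEK5; lower values mean stronger disruption of MEK5 binding to MEKK3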
Active calls of the source: *; i = inactive; · = not tested or not shown; + = active, no number; [ ] = remark or other dose.

SMILES	Rce1 inh	UBC13 inh	MEKK3 PB1 HTS	MEKK2 mut-MEK5	MEKK2wt PB1 HTS	MEKK2wt confirm	MEKK2mut confirm	MEKK3-MEK5 inh
CCOC(=O)C(CCCOc1ccc(C)cc1)C(=O)OCC	i	-4.2	102.0	4.0	103.0	·	·	·
CCOc1ccc2noc3c2c1C(=O)c1ccccc1-3	i	-130.1	·	·	·	·	·	·
CCOc1cc(N(CC)CC)ccc1/C=C(/C#N)c1nc2ccccc2[nH]1	i	-311.9	·	·	·	·	·	·
Cc1cccc(N(CC(=O)NCC2CCCO2)C(=O)CCC(=O)Nc2nccs2)c1 (configuration not stated)	i	0.1	101.0	0.0	101.0	·	·	·
O=[N+]([O-])c1ccc(/C=N/Nc2ccc3ccccc3c2)o1	i	-136.5	88.0	-2.0	2.0*[inhibitor]	103.0	1.0	100.0
COC(=O)c1cc(C)cc(=O)o1	i	3.4	100.0	-1.0	99.0	·	·	·
CCCC(=O)Nc1c(C)n[nH]c1C	i	3.4	95.0	0.0	99.0	·	·	·
Cc1cccn2c(=O)c3cc(C#N)c(=NC(=O)c4ccncc4)n(CCCOC(C)C)c3nc12	i	-2.8	97.0	-3.0	96.0	·	·	·
CC(=O)c1ccc(N2CCN(C(=S)NCc3ccco3)CC2)cc1	i	-4.6	46.0*[inhibitor]	-16.0	53.0	93.0	-27.0	92.0
CCN(Cc1ccncc1)C(=O)CCc1nnc(CCc2ccccc2OC)o1	i	7.2	70.0*[inhibitor]	-8.0	80.0	99.0	-6.0	101.0
COc1ccc2cnnc(SCC(=O)Nc3ccc(C(=O)O)cc3)c2c1OC	i	7.3	143.0*	0.0	111.0	100.0	-1.0	102.0
CCOC(=O)c1ccc(N(C(=O)c2ccco2)C(C(=O)NC2CCCC2)c2ccncc2)cc1 (configuration not stated)	i	-10.4	103.0	0.0	101.0	·	·	·
COc1cccc(NC(=S)N2CCN(c3ccc([N+](=O)[O-])cc3)CC2)c1	i	-7.3	60.0*[inhibitor]	-16.0	60.0*[inhibitor]	99.0	-2.0	100.0
CCCCCCCCCCn1c2c(c(=N)c3c1CCC3)CCC2	i	61.9*	108.0	10.0	140.0*	110.0	6.0	96.0
O=C(CN1CCN(c2ccccn2)CC1)Nc1ccc(F)cc1F	i	0.4	101.0	3.0	103.0	·	·	·
Cc1cc(C)c2sc(N(CCCN(C)C)C(=O)CN3C(=O)c4ccccc4C3=O)nc2c1	i	19.6	70.0*[inhibitor]	82.0*	321.0*	156.0	37.0	115.0
COc1ccccc1C(=O)NCC(=O)OCC(=O)c1cccc2ccccc12	i	1.3	·	·	·	·	·	·
COc1cc(C(=O)OCC(=O)c2ccccc2)cc2c1OCCO2	·	-12.1	·	·	·	·	·	·
CCN(CC)c1ccc2cc(C=O)c(=O)oc2c1	i	-418.9	99.0	16.0	109.0	·	·	·
C=C(C)[C@@H]1CC=C(CN2CCC(N3CCC(C(=O)N4CCCC4)CC3)CC2)CC1	i	5.5	94.0	31.0	142.0*	129.0	19.0	110.0
O=C(CSc1nc(-c2ccccc2)nc2ccccc12)Nc1cccc(C(=O)O)c1	i	15.2	4.0*[inhibitor]	-42.0	6.0*[inhibitor]	118.0	6.0	102.0
CC(=O)c1c(C)[nH]c(C(=O)NC2=NCCS2)c1C	i	-5.4	2.0*[inhibitor]	-14.0	3.0*[inhibitor]	1.0*[inhibitor]	-29.0	2.0*
c1ccc(-c2ncc(-c3ccn[nH]3)s2)cc1	i	10.3	110.0	-1.0	105.0	·	·	·
CCCCc1ccc(NC(=O)CSc2nnc(CNC(=O)c3ccco3)o2)cc1	i	8.8	100.0	1.0	101.0	·	·	·
COC(=O)C(=C/C(C)=C/c1cccnc1)C(=O)OC	i	2.2	105.0	3.0	92.0	·	·	·
SMILES	Rce1 inh	UBC13 inh	MEKK3 PB1 HTS	MEKK2 mut-MEK5	MEKK2wt PB1 HTS	MEKK2wt confirm	MEKK2mut confirm	MEKK3-MEK5 inh
Cc1nc(SCC(O)CO)c([N+](=O)[O-])[nH]1 (configuration not stated)	i	-4.1	112.0	16.0	138.0*	99.0	-2.0	97.0
CCOc1ncccc1C(=O)OCC(=O)Nc1ccc(C)c(S(=O)(=O)N(C)C)c1	i	-15.6	73.0*[inhibitor]	-10.0	82.0	100.0	2.0	99.0
CCCC(C(=O)NC1CCCC1)N(CC1CCCO1)C(=O)CNS(=O)(=O)c1ccc(F)cc1 (configuration not stated)	i	-3.5	97.0	-8.0	93.0	·	·	·
Cc1cc(N/N=C/c2ccc(O)cc2)c2cccc(C)c2n1	i	1.9	110.0	29.0*	209.0*	134.0	21.0	107.0
CCOC(=O)COc1ccc(/C=C2/C(=O)NN(c3ccc(F)cc3)C2=O)cc1OC	i	-24.8	116.0	15.0	167.0*	98.0	-1.0	101.0
Cc1oc2ccc(OCC(N)=O)cc2c1C(=O)OC(C)C	i	6.0	96.0	-4.0	98.0	·	·	·
Cc1ccc(-c2cc3nc(-c4ccccc4)cc(N4CCC5(CC4)OCCO5)n3n2)cc1	i	0.5	118.0	3.0	106.0	·	·	·
CN1CCN(C2=Cc3cc(Cl)ccc3Sc3cc(F)ccc32)CC1	i	24.0	83.0	53.0*	202.0*	164.0	26.0	103.0
CCCCc1ccc(N=N/C(C(=O)Nc2cc(OC)c(NC(C)=O)cc2OC)=C(/C)O)cc1	i	3.5	101.0	2.0	103.0	·	·	·
Cc1ccccc1NC(=O)CN1C(=O)S/C(=C\c2cccn2-c2cccc(C(=O)O)c2)C1=O	i	-20.9	122.0*	9.0	119.0	105.0	4.0	107.0
COC(=O)CN1C(=O)N/C(=C/c2ccccc2OC)C1=O	i	-13.6	131.0*	1.0	116.0	104.0	0.0	108.0
COc1ccc(N2C(=O)CCC2(C#N)c2ccc(Br)cc2)cc1 (configuration not stated)	i	-9.8	49.0*[inhibitor]	-25.0	63.0	98.0	-5.0	102.0
CC1(C)CC(N=Cc2c(O)n(Cc3ccc4c(c3)OCO4)c(=O)c3ccccc23)CC(C)(C)N1	i	6.7	99.0	16.0	149.0*	160.0	24.0	106.0
CC(C)c1[nH]c(=O)c(C#N)c2c1CSC(C)(C)C2	·	-3.9	3.0*[inhibitor]	-14.0	3.0*[inhibitor]	100.0	-4.0	98.0

Screens from PubChem.
